Test results: ChEMBL document CHEMBL3988442, “University of Dundee, Small-Polar-MMV Screening Library” (2021)
Hit rate of the full screen: of about 48,000 compounds, about 13,000 (27%) showed an effect of 50% or more. Some of the results follow.

Each compound was assayed on Wolbachia pipientis (assay: Anti-Wolbachia Cell-Based Screen). Conditions: 5 µM.
Type: functional
Set-up: scale not given: in the data most compounds retested in dose-response had high values

In order of rising “Percent Effect” value:
1. O=C1CCc2cc(S(=O)(=O)NC(=O)c3ccc4c(c3)OCO4)ccc2N1  -58.45%
2. Cc1cc(C)c2c(N3CCN(Cc4ncccc4C)CC3)ncnc2n1  -39.06%
3. CSc1ccc(NC(=O)Cc2cccc(O)c2)nc1  -26.55%
4. CCOCC(=O)NC1(c2cccc(Br)c2)CC1  -23.15%
5. CC(C)N(CCNCc1ccc(C#N)cc1)C1CC1  -21.35%
6. COCCN1CCN(c2ncnc3nc(C)cc(C)c23)CC1  -19.86%
7. CC(C)CCC(=O)N1CCC(c2nnc(CN(C)CCO)n2C)CC1  -15.68%
8. COCCN1CCN(Cc2nccs2)[C@H]2CS(=O)(=O)C[C@H]21  -12.76%
9. COCCCN1CCN(c2ncnc3nc(C)cc(C)c23)CC1  -12.49%
10. CN(C)CCN1CC[C@H]2[C@@H]1CCN2Cc1ccc2c(c1)OCO2  -11.21%
11. CCS(=O)(=O)c1ccccc1C(=O)NCC1Cc2ccccc2O1 (stereo unspecified)  -9.446%
12. CC(=O)N[C@@H]1CN(C(=O)c2ccc[nH]2)C[C@H]1c1ccc(C)o1  -8.166%
13. Cc1cncc(C(=O)N2CCC3(CC2)C(=O)Nc2ccccc23)c1  -7.764%
14. Cc1c[nH]c(CN2CCCCC2CCN(C)C)c(C)c1=O (stereo unspecified)  -7.535%
15. c1ccc(-c2cnc(CNCC3CCCN3c3cccnn3)o2)cc1 (stereo unspecified)  -6.959%
16. COc1c(C2CCCN2CCOc2ccccc2C#N)c(C)nn1C (stereo unspecified)  -6.58%
17. O[C@@H]1C[C@@H](c2nc(-c3ccccc3)no2)N(Cc2ccncc2)C1  -6.257%
18. Cc1cnc(NC(=O)c2ccc(C3CCCN3CC(C)C)s2)s1 (stereo unspecified)  -4.424%
19. CCC[C@H]1CN(Cc2ccc(N(C)C)nc2)C[C@@H]1NC(=O)CCOC  -4.276%
20. FC(F)(F)c1ccc(-c2noc3c2CN(CC2CCCO2)CC3)cc1 (stereo unspecified)  -4.107%
21. Cc1cc(C(=O)N2CCC3(CC2)CN(CCN(C)C)C(=O)O3)nc(C)n1  -4.106%
22. CS(=O)(=O)N1C[C@@H]2CC[C@H](C1)N(Cc1ccsc1)C2  -3.691%
23. CC(=O)N1C[C@H](NS(=O)(=O)N2CCCC2)[C@@H](c2ccc(C)o2)C1  -3.445%
24. Cc1cc(C)c2c(N(C)CC3COCCO3)ncnc2n1 (stereo unspecified)  -3.038%
25. O=C(CN1CCN(c2ncnc3c2CCNCC3)CC1)N1CCCCC1  -2.249%
26. O[C@@H]1C[C@@H](c2nc(-c3ccccc3)no2)N(CC2CCCCC2)C1  -2.196%
27. COc1ccnc(CNc2nc(C)nc(C)c2C)c1  -1.425%
28. CC(=O)N[C@@H]1CN(C(=O)c2cc(C)oc2C)C[C@H]1c1ccc(C)o1  -1.342%
29. COCCN1CCCC1c1nccnc1Nc1nc(C)cs1 (stereo unspecified)  -1.129%
30. Cc1ccc(CN2CCc3ncnc(-c4ccc(F)cc4)c3CC2)o1.O=C(O)C(F)(F)F  -0.3748%
31. CCS(=O)(=O)NCc1cc(Br)c(OC)c(OC)c1  -0.2028%
32. CNc1nc(CN2C[C@@H](NC(C)=O)[C@H](c3ccc(C)o3)C2)cs1  0.1699%
33. Cc1nc[nH]c1C(=O)N1CCC2(CC1)CN(CCN(C)C)C(=O)O2  0.5324%
34. O=C(CN1CCCCCC1=O)NC1CCc2nccn2C1 (stereo unspecified)  0.7111%
35. Oc1ccccc1CN1C[C@H](O)C[C@H]1c1nc(Cc2ccccc2)no1  2.62%
36. CC(C)Oc1ncnc2c1CCN(Cc1ccco1)CC2.O=C(O)C(F)(F)F  2.851%
37. CC(C)Oc1ncnc2c1CCN(Cc1ccoc1)CC2.O=C(O)C(F)(F)F  3.383%
38. Cn1cnc2c1C(C(=O)N1CCCC1)N(S(C)(=O)=O)CC2 (stereo unspecified)  3.413%
39. CCc1nc(CC(=O)N2CCn3c(nnc3C(C)C)C2)cs1  3.887%
40. O[C@@H]1C[C@@H](c2nc(-c3ccccc3)no2)N(Cc2cccnc2)C1  4.417%
41. Cc1cccc(-c2noc([C@@H]3C[C@@H](O)CN3CC3CCCCC3)n2)c1  5.786%
42. Cc1ccc(CN2C[C@H]3CN(Cc4ccccc4Cl)CCN3C2=O)cc1  5.801%
43. O[C@@H]1C[C@@H](c2nc(Cc3ccccc3)no2)N(Cc2ccc(F)cc2)C1  5.892%
44. Cc1n[nH]c(=O)c2c(NC(=O)CN3CCC(C)CC3)oc(C)c12  8.431%
45. CCC(=O)N1CCCN(C(=O)C2SCCc3sccc32)CC1 (stereo unspecified)  13.84%
46. NC(=O)c1ccc(OCCC(=O)NC2CCc3c(F)cccc32)cc1 (stereo unspecified)  19.22%
47. Cc1ccc(C(=O)N2CCC3(CC2)CN(CCN(C)C)C(=O)O3)c(F)c1  62.77%
48. C/C=C(\C)CN1C[C@H](NC(=O)CCOC)[C@@H](c2ccc(C)o2)C1  82.28%
49. O[C@@H]1C[C@H]2CN(CC3CCCCC3)[C@H](Cc3ccccc3)CN2C1  87.27%
50. Cc1ccc([C@H]2CN(CCO)C[C@@H]2NC(=O)CN2CCCCC2=O)o1  92.71%
51. COCCN1CCCC1c1nccnc1Nc1nccs1 (stereo unspecified)  95.24%
52. Cc1ccc(CN2CCc3ncnc(-c4ccncc4)c3CC2)o1.O=C(O)C(F)(F)F.O=C(O)C(F)(F)F  96.83%
53. C/C=C(\C)CN1C[C@H](NC(=O)CN2CCCC2=O)[C@@H](c2ccc(C)o2)C1  97.75%
54. COC(=O)N1CCN(c2ncnc3nc(C)cc(C)c23)CC1  98.52%
55. COCCN1CCCC1c1nccnc1Nc1ncc(C)s1 (stereo unspecified)  100%
56. Cc1ccc(CN2CCc3ncnc(-c4ccoc4)c3CC2)o1.O=C(O)C(F)(F)F  105.9%
57. O[C@@H]1C[C@H]2CN(Cc3ccsc3)[C@@H](Cc3ccccc3)CN2C1  108.5%
58. O[C@@H]1C[C@H]2CN(Cc3ccccc3)[C@H](Cc3ccccc3)CN2C1  111.3%
59. Cc1cc(C)c2c(N3CCN(C(=O)N(C)C)CC3)ncnc2n1  111.7%
60. O[C@@H]1C[C@H]2CN(Cc3ccccc3Cl)[C@H](Cc3ccccc3)CN2C1  117.1%
61. CC1c2ccsc2CCN1Cc1cc2c(cc1O)OCO2 (stereo unspecified)  137.7%
